The text below walks through data of PubChem BioAssay (NCATS).

Several values for one entry are separate records, joined by “and”; a condition that tells them apart may be missing. Equal entries are not always repeated. Inconclusive results are not listed. Unmarked numbers belong to inactive results. Activity calls are given as the source filed them. The call rests on the fitted dose curve; in most records, active means well fitted curve in either direction with a large enough effect (not every such curve was filed as active); inconclusive means small, poorly fitted or top-dose-only effect, or another doubt; inactive means flat fitted curve, though single readings scatter.
On the % scale 0 is the no-effect control and ±100 the full control effect.

The nature of one assay: NFAT Signaling Pathway (AID 444).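 Further: carbachol stimulus at about its EC50 of 1 µM final.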 Conditions: Jurkat NFAT-bla M1, carbachol, beta-lactamase ratio, 5 h; at 38 µM (top of the series). Summed up: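 Read-out: CCF4 FRET ratio (460 nm/530 nm) after 1 h RT dye loading, used for %activity and AC50 from titration series. Cells: Jurkat NFAT-β-lactamase/M1 line, treated with compound plus 1 uM carbachol for 5 h, 37 °C.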
For the compound `CN1CCC[C@@H]1c1cccnc1`, the activity change, negative = inhibition is -1.61%. In the case of `Nc1cc(Cl)c(NC2=NCCN2)c(Cl)c1`, the activity change, negative = inhibition is -7.69%.

For the compound `C[C@@H]1C(=O)NC2=Nc3cccc(Cl)c3CN21`, the activity change, negative = inhibition is -0.581%.

A further assay in a line: Stat Signaling Pathway (AID 446).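 Further: ME-180 cervical cancer cells given 40 pM IL-6 alongside compound; SIE-controlled beta-lactamase reporter measured as 460/530 nm FRET emission ratio.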 Particulars: ME-180 (cervical carcinoma) SIE beta-lactamase reporter, IL-6 stimulated, 5 h; at 17.2 µM (top of the series). Summed up:
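ME-180 SIE-bla cells; overnight plating; cpd + IL-6 40 pM, 5 h, 37 C; LiveBLAzer 2.5 h RT; 460/530 nm emission ratio. Normalized to 300 pM IL-6 and 125 nM JAK inhibitor controls.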
Consider `C[C@H]1C[C@H]2[C@@H]3CCC4=CC(=O)C=C[C@]4(C)[C@@]3(Cl)[C@@H](O)C[C@]2(C)[C@@]1(O)C(=O)CO`, for which the activity, negative = inhibition was -1.29%. For the compound `CN1CCN(C(c2ccccc2)c2ccccc2)CC1`, the activity, negative = inhibition is 3.06%. As to `CCCCOc1ccc(C(=O)CCN2CCCCC2)cc1`, the activity, negative = inhibition was -25% and -28.6%. Same read-out and setting: the same measure for `CCN1CCN(c2cc3c(cc2F)c(=O)c(C(=O)O)cn3C2CC2)CC1`: 20.5%.

For `CCCC1O[C@@H]2C[C@H]3[C@@H]4CCC5=CC(=O)C=C[C@]5(C)[C@H]4[C@@H](O)C[C@]3(C)[C@]2(C(=O)CO)O1` (stereo not given in full), the activity, negative = inhibition is -3.6%. Regarding `CC(C)N=C(N)/N=C(\N)Nc1ccc(Cl)cc1`, the activity, negative = inhibition is -2.15%. For the compound `CCC(NC(C)C)C(O)c1ccc(O)c(O)c1` (stereo not given), the activity, negative = inhibition is 1.25%. On to `CCC(C(=O)OCCN(CC)CC)c1ccccc1` (stereo not given), for which the activity, negative = inhibition is 2.13%. On to `CCCC(=O)Nc1ccc(OCC(O)CNC(C)C)c(C(C)=O)c1` (stereo not given), for which the activity, negative = inhibition is 7.52%. As to `Cc1cc(=O)n(-c2ccccc2)n1C`, the activity, negative = inhibition was 10.3%. For `CC(=O)OCC(=O)[C@@]1(OC(C)=O)[C@@H](C)C[C@H]2[C@@H]3C[C@H](F)C4=CC(=O)C=C[C@]4(C)[C@@]3(F)[C@@H](O)C[C@@]21C`, the activity, negative = inhibition is 0.432%. Turning to `CC(C)(C)CC(C)(C)c1ccc(OCCOCC[N+](C)(C)Cc2ccccc2)cc1`, the activity, negative = inhibition is -2.12%. Turning to `CC1(C)O[C@@H]2C[C@H]3[C@@H]4C[C@H](F)C5=CC(=O)CC[C@]5(C)[C@H]4[C@@H](O)C[C@]3(C)[C@]2(C(=O)CO)O1`, the activity, negative = inhibition was -6.53%. The same measure, in the same setting: the same measure for `CCN(CCCCOC(=O)c1ccc(OC)c(OC)c1)C(C)Cc1ccc(OC)cc1` (stereo not given): 1.95%. Take `CC(C)(Oc1ccc(Cl)cc1)C(=O)O`: the activity, negative = inhibition is -4.02%. On the same count and under the same terms, the same measure for `CC(=O)O[C@]1(C(C)=O)CC[C@H]2[C@@H]3C[C@H](C)C4=CC(=O)CC[C@]4(C)[C@H]3CC[C@@]21C`: 11.1%; for `CCN(CCCc1ccccc1)CCCc1ccccc1`: 13.6% and 2.48%. Still for that read-out and setting: next, `CN1CCN(CCCN2c3ccccc3Sc3ccc(S(=O)(=O)N(C)C)cc32)CC1`: 5.77%; `C[C@H](CCC(=O)O)[C@H]1CC[C@H]2[C@@H]3C(=O)C[C@@H]4CC(=O)CC[C@]4(C)[C@H]3CC(=O)[C@]12C`: 1.08%; `CC(=O)OCC(=O)[C@@]1(O)CC[C@H]2[C@@H]3CCC4=CC(=O)C=C[C@]4(C)[C@H]3[C@@H](O)C[C@@]21C`: -3.24%.

Consider `NCCCC[C@H](N[C@@H](CCc1ccccc1)C(=O)O)C(=O)N1CCC[C@H]1C(=O)O`, for which the activity, negative = inhibition is 4.58%.

Turning to `CC(CCc1ccccc1)NCC(O)c1ccc(O)c(C(N)=O)c1` (stereo not given), the activity, negative = inhibition was 9.7%. Still for that read-out and setting: next, `C[C@]12CC[C@H]3[C@@H](CCC4=CC(=O)CC[C@@]43C)[C@@H]1CC[C@@H]2C(=O)CO`: 1.53%. In the case of `Oc1c(Cl)cc(Cl)cc1Sc1cc(Cl)cc(Cl)c1O`, the activity, negative = inhibition was -99.1% (active).

On to `C[C@@H]1C[C@H]2[C@@H]3CCC4=CC(=O)C=C[C@]4(C)[C@@]3(F)[C@@H](O)C[C@]2(C)[C@H]1C(=O)CO`, for which the activity, negative = inhibition is 1.17%. Turning to `CCCCCCCCCCCCCCCC[N+](C)(C)CCN(Cc1ccc(OC)cc1)c1ncccn1`, the activity, negative = inhibition is 11.5%. With `O=C(OCCOCCO)c1ccccc1Nc1cccc(C(F)(F)F)c1`, the activity, negative = inhibition is -10.5%. As for `CC(O)(P(=O)(O)O)P(=O)(O)O`, the activity, negative = inhibition is 3.57%. Still for that read-out and setting: next, `COc1c(C)c2c(c(O)c1C/C=C(\C)CCC(=O)O)C(=O)OC2`: 8.02%; `CC(=O)OCC(=O)[C@@]1(O)[C@H](C)C[C@H]2[C@@H]3CCC4=CC(=O)C=C[C@]4(C)[C@@]3(F)[C@@H](O)C[C@@]21C`: -9.24%. On to `CC(=O)OCC(=O)[C@@]12OC(C)(C)O[C@@H]1C[C@H]1[C@@H]3C[C@H](F)C4=CC(=O)C=C[C@]4(C)[C@@]3(F)[C@@H](O)C[C@@]12C`, for which the activity, negative = inhibition is -3.28%. Still for that read-out and setting: next, `CC(=O)N(O)CCCCCNC(=O)CCC(=O)N(O)CCCCCNC(=O)CCC(=O)N(O)CCCCCN`: 10.3%.
